Source: PubChem BioAssay (Tox21)
A number with no mark means an inactive call. Inconclusive results are not listed. Entries that show only a call come without a potency. The source made the active and inactive calls. Unless noted, calls follow the shape of the dose curve; as a rule, active = well fitted curve in the direction sought with a large enough effect in the repeat runs; inconclusive = weak or mixed curves; inactive = no such curve, though single readings can be large; an effect the other way counts as inactive or inconclusive.

Experiments:
[1] = qHTS assay to identify small molecule HDAC inhibitors (AID 1259364); also: nearly all actives have a fitted effect of over 45% in size; also: potency is read from the fitted curve at half-maximal effect; as to activity change, negative = inhibition: top concentration of the series differs between compounds
How it was run: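 Homogeneous cell-based luminescent assay of endogenous class I/II HDAC activity; HCT-116 cells, 2 h compound exposure, 30 min HDAC-Glo development at RT.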

[2] = qHTS assay to identify small molecule HDAC inhibitors - cell viability counter screen (AID 1259365); also: series mostly up to about 92 µM; nearly all actives have a fitted effect of over 50% in size
How it was run: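 Luminescence from CellTiter-Glo, developed 30min at room temperature, reports viability of wild-type HCT-116 cells treated 2hr with compounds at 37 C and 5% CO2 after overnight plating.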

[3] = qHTS assay to identify small molecule antagonists of the sonic hedgehog signaling (Shh) pathway (AID 1259369; calls by dose curve; also: nearly all actives have a fitted effect of over 45% in size; also: potency is read from the fitted curve at half-maximal effect)
How it was run: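 Inhibition of Shh signalling is measured as reduced Gli1-response-element firefly luciferase output in an NIH/3T3-derived stable reporter clone stimulated with conditioned medium for 24hr.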

[4] = qHTS assay to identify small molecule agonists of the sonic hedgehog signaling (Shh) pathway - cell viability counter screen (AID 1259366); also: nearly all actives have a fitted effect of over 50% in size
How it was run: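 Cytotoxicity counter screen run in the same wells as the Shh reporter assay. NIH/3T3 cells carrying a Gli1 response element–driven luciferase were treated with DMSO-dissolved compounds for 24hr, and live-cell protease activity was measured with CellTiter-Fluor.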

[5] = qHTS assay to identify small molecule agonists of the sonic hedgehog signaling (Shh) pathway (AID 1259368; calls by dose curve;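 also: NIH/3T3-derived 3T3Gli1-Luc cells carrying a stable Gli1-driven firefly luciferase reporter; series mostly up to about 92 µM; nearly all actives have a fitted effect of over 15% in size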)
How it was run: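 Steps: seed 3T3 Gli1-Luc cells, incubate 4 hr at 37 C, pin-transfer compounds in DMSO alongside a positive control, incubate 24 hr, add luciferase detection reagent, wait 30 min at room temperature, read luminescence.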

[6] = molecular target: Estrogen receptor beta (Homo sapiens) (UniProt Q92731); assay: qHTS assay to identify small molecule agonists of the estrogen receptor beta (ER-beta) signaling pathway (AID 1259377; active = well fitted activation curve with a large enough effect in the signal ratio in the repeat runs, not every such curve was filed as active; the % refers to the signal ratio)
Sequence of Estrogen receptor beta (Homo sapiens) (Q92731 whole entry, looked up): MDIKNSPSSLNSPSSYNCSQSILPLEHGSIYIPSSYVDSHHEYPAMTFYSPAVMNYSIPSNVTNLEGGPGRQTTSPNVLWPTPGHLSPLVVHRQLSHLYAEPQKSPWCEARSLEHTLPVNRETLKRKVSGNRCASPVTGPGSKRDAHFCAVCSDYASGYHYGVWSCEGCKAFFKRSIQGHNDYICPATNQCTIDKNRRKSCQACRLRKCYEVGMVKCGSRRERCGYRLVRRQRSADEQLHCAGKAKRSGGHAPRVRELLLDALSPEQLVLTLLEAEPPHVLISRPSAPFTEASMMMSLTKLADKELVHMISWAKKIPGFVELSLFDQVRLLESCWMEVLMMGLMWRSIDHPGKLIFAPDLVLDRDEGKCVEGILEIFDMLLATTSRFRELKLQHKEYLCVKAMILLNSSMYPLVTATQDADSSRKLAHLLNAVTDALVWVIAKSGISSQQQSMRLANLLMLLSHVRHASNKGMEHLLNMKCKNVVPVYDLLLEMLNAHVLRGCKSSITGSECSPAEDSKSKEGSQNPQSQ
How it was run: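 HEK293T ER-beta-UAS-bla; 2% charcoal-stripped FBS; cells pre-incubated 6 hr, compound 16 hr, 37C/5% CO2; LiveBLAzer B/G FRET substrate 2 h RT; fluorescence intensity read.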

[7] = qHTS assay to identify small molecule antagonists of the sonic hedgehog signaling (Shh) pathway - cell viability counter screen (AID 1259367); also: nearly all actives have a fitted effect of over 55% in size; also: potency is read from the fitted curve at half-maximal effect
How it was run: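 NIH/3T3-derived Gli1-Luc reporter cells (2,000 per well) rested 4 hr at 37 C, then received DMSO compounds plus conditioned medium. After 23 hr of treatment, CellTiter-Fluor was added for 1 hr at 37C and fluorescence read.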

[8] = molecular target: Estrogen receptor beta (Homo sapiens) (UniProt Q92731); assay: qHTS assay to identify small molecule antagonists of the estrogen receptor beta (ER-beta) signaling pathway (AID 1259378; active = well fitted inhibition curve with a large enough effect in the signal ratio in the repeat runs, not every such curve was filed as active; the % refers to the signal ratio)
How it was run: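 ER-beta-UAS-bla HEK293T (GripTite) cells in 2% charcoal-stripped FBS medium were preincubated 6 hr at 37C, dosed with compound, then stimulated with 1 nM E2 (final) for 16 hr; beta-lactamase reporter read by B/G FRET fluorescence after 2 hr substrate loading.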

Cc1c(Cl)c(=O)oc2cc(O)ccc12
Potency [1]: inactive | Potency [2]: inactive | Potency [3]: 34.4 µM (active)

CC(C)(C)c1ccc(OC2CCCCC2O)cc1 (configuration not stated)
Potency [1]: inactive | Potency [2]: inactive | Potency [4]: inactive | Potency [5]: inactive | Potency [3]: 38.6 µM (active) | outcome [6]: inactive

c1ccc(-c2ccccc2-c2ccccc2)cc1
Potency [1]: inactive | Potency [2]: inactive | Potency [7]: 43.3 µM (active) | Potency [5]: inactive | Potency [3]: 15.4 µM (active)

S=C1NC=NC2N=CNC12 (configuration not stated)
Potency [1]: inactive | Potency [2]: inactive | Potency [4]: inactive | Potency [7]: inactive | Potency [3]: inactive

Cc1cccc(C)c1C
Potency [1]: inactive | Potency [2]: inactive | Potency [4]: inactive | Potency [3]: inactive

Nc1ccc(Cl)c([N+](=O)[O-])c1
Potency [2]: inactive | Potency [5]: inactive

COc1cc(C(C)C)ccc1C
activity change, negative = cytotoxicity [2]: 0.521% [at 19 µM] | viability change, negative = cytotoxic [4]: 0.547% [at 19 µM] | viability change, negative = cytotoxic [7]: 0.176% [at 19 µM] | activity change [5]: 1.1% [at 18.9 µM, active compounds read high] | activity change, negative = inhibition [3]: -24.4% [at 19 µM] | activity, negative = inhibition [8]: -9.09% [at 19 µM]

CCN(CCC#N)c1ccc(N=Nc2ccc([N+](=O)[O-])cc2)cc1
Potency [1]: 15.4 µM (active) | Potency [4]: inactive | Potency [7]: inactive | Potency [3]: inactive | outcome [6]: inactive | Potency [8]: inactive
